Screening results as filed in PubChem BioAssay.
An excerpt weighted towards active compounds, which were near 3% of everything screened.
PPC-1+TRAIL kill: compounds killing PPC-1 cancer cells with TRAIL present, primary screen, TRAIL potentiator project, ATPLite luminescence, uHTS; PPC-1 cells + TRAIL, ATPLite viability luminescence; actives 0.41% (n = 220,000); cell killing (% activity), % at 4 µM or 5 µM;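 active means cell killing above 50% in the first pass at 4 µM, then a duplicate retest at 5 µM averaging 50% or more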
SENP8 block-1: human SENP8 protease inhibitors, primary screen, biochemical, fluorescence, Nedd8 protein substrate, uHTS. recombinant SENP8. Sentrin-specific protease 8 (Homo sapiens), Q96LD8. actives 0.64% (n = 360,000). inhibition, % at 20 µM. AID 602440, 2012; in the data active means inhibition mostly above about 40%, no sharp cut-off; inactive means mostly below about 27%
TRAIL sens C8: viability loss with TRAIL in NB7+C8 cells, primary screen, TRAIL sensitizer project, cell-based, ATPlite luminescence | inhibition (viability loss, TRAIL sensitization), % at 10 µM | actives 1% (n = 360,000);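 active means compounds causing at least 50% loss of cell viability in the single-dose screen, relative to plate controls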
SENP7 block: SENP7 protease inhibitors, primary screen, biochemical, luminescence, uHTS; actives 1.5% (n = 330,000); recombinant SENP7, Z-RLRGG-aminoluciferin luminescence, 40 min; Sentrin-specific protease 7 (Homo sapiens), Q9BQF6; inhibition, % at 5 µM;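 active means inhibition above about 50% at the single test dose, limit read from the data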
SENP8 block-2: SENP8 protease inhibitors, primary screen, biochemical, luminescence; AID 2540, 2010; actives 1.2% (n = 330,000); Sentrin-specific protease 8 (Homo sapiens), Q96LD8; inhibition, % at 10 µM; purified SENP8, Z-RLRGG-aminoluciferin cleavage; in the data active means inhibition above about 50%
SENP6 inh: SENP6 protease inhibitors, primary screen, biochemical, luminescence, uHTS. Sentrin-specific protease 6 (Homo sapiens), Q9GZR1. Recombinant SENP6 catalytic domain, aminoluciferin luminescence. inhibition, % at 10 µM. actives 1.8% (n = 330,000). AID 2599, 2010;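 active means inhibition above about 50% at the single tested dose, limit read from the data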
Target sequence (Q9GZR1 628-1112 limits assumed): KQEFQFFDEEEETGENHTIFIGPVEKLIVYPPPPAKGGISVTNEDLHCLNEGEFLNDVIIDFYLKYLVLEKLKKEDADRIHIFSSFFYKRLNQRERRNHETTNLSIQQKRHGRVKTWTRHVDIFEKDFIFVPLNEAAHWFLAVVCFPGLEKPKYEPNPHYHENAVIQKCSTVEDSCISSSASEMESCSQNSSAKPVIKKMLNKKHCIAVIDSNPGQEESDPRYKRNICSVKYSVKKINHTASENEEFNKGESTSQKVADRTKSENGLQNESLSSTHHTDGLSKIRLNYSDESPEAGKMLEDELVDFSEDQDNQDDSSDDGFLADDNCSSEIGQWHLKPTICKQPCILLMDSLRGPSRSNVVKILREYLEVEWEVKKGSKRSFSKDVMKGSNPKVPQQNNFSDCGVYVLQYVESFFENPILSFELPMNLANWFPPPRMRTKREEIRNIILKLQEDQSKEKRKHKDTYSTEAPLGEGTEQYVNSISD
SENP8 confirm: SENP8 protease inhibitors, retest, confirmation, biochemical, luminescence, single concentration | shares compounds with SENP7 block | Recombinant SENP8, Z-RLRGG-aminoluciferin luminescence, 60 min | inhibition, % at 12.5 µM | actives 40% (n = 6,200) | AID 488912, 2010;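 active means mean inhibition across replicates above about 50%, limit read from the data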
SENP6 confirm: SENP6 protease inhibitors, confirmation, biochemical, luminescence, single concentration; shares compounds with SENP7 block; recombinant SENP6, Z-RLRGG-aminoluciferin luminescence; inhibition, % at 12.5 µM; actives 58% (n = 6,200); AID 488915, 2010
SENP7 conf: SENP7 protease inhibitors, retest, confirmation, biochemical, luminescence, single concentration | shares compounds with SENP7 block | recombinant SENP7, Z-RLRGG-aminoluciferin luminescence, 40 min | inhibition, % at 12.5 µM | actives 69% (n = 6,200)
Casp3 select: caspase-3 protease inhibitors, confirmation, selectivity assay for SENP inhibitor project, biochemical, single concentration | purified caspase-3, Z-DEVD-aminoluciferin luminescence, 60 min | shares compounds with SENP7 block | AID 488918, 2010 | inhibition, % at 12.5 µM | actives 60% (n = 6,200);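 active means mean inhibition above about 50%, limit read from the data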
Luc interf: interferes with luciferase luminescence in SENP counter-screen; shares compounds with SENP7 block; Pre-incubated SENP8/Z-RLRGG-aminoluciferin, luciferase luminescence interference; inhibition, % at 12.5 µM; actives 39% (n = 6,200); AID 488919;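 active means mean inhibition above about 50% when retested at one dose, limit read from the data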
A number is an active result; - = inactive; . = no result given.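 How the source made its calls, unless noted: active means mean inhibition above about 50% in the one-dose retest (limit read from the data); inactive means the rest.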

SMILES | PPC-1+TRAIL kill | SENP8 block-1 | TRAIL sens C8 | SENP7 block | SENP8 block-2 | SENP6 inh | SENP8 confirm | SENP6 confirm | SENP7 conf | Casp3 select | Luc interf
O=C(O)c1cccc(S(=O)(=O)Nc2cccc(S(=O)(=O)N3CCCC3)c2)c1 | . | - | - | - | - | - | . | . | . | . | .
C/C(=N\OC(=O)c1ccccc1F)c1nccs1 | - | - | - | 79 | - | 79 | 60 | 53 | 92 | - | -
COc1ccc2nc(-c3ccccn3)[nH]c2c1 | . | - | - | 81.9 | 59.2 | 77.2 | 78.0 | 72.6 | 92.8 | 88.8 | 72.9
CCCCOc1ccc(/C=N/NC(=S)Nc2cc(C)ccc2C)cc1 | - | - | - | - | - | - | . | . | . | . | .
O=c1cc(-c2ccc(O)cc2)oc2ccc(O)cc12 | - | - | - | - | - | 50.7 | - | - | 61.3 | - | -
O=C([O-])c1cc(-c2ccccc2)cc(-c2ccccc2)[n+]1CCc1ccc(Cl)cc1 | . | - | - | . | . | . | . | . | . | . | .
CC(=O)c1sc(NC(=O)c2ccc3c(c2)OCO3)nc1C | . | - | - | 82 | 70 | 80 | 63 | 77 | 95 | 88 | 77
COc1ccc(N=Cc2c(O)c3ccccc3oc2=O)cc1 | - | - | - | 89.9 | - | 90.8 | 69.7 | 73.5 | 83.5 | 65.7 | -
Cc1cc(O)cc2c1C(=O)/C(=C/c1ccco1)O2 | . | - | - | - | 63 | 67 | 85 | 87 | 98 | 90 | 89
COc1ccc(NC(=O)COC(=O)c2ccc3c(c2)OCO3)c(OC)c1 | . | - | - | - | - | - | . | . | . | . | .
Cc1ccc(SCC(=O)OCC(=O)N(CCC#N)c2ccccc2)cc1C | . | - | - | - | - | - | . | . | . | . | .
Cc1cccc(NC(=O)c2cccc(OC(=S)N3CCOCC3)c2)c1 | . | - | - | - | - | - | . | . | . | . | .
CN(C)c1ccc(C=Nc2cnn(C)c2C(N)=O)cc1 | - | - | - | 77 | 68 | 73 | - | - | 78 | 62 | -
O=S(=O)(c1ccccc1S(=O)(=O)N1CCCCC1)N1CCCCC1 | - | - | - | - | - | - | . | . | . | . | .
O=c1[nH]cnc2c1sc1nc(C(F)F)cc(-c3ccccc3)c12 | . | - | - | - | - | - | . | . | . | . | .
O=C(Nc1ccc(C(=O)N2CCCCC2)cc1)Nc1cccc(Cl)c1 | . | - | - | 72.8 | - | 66.7 | - | - | - | - | -
Cc1ccsc1/C=N/Nc1nc2ccccc2s1 | - | - | - | 86 | 72 | 87 | - | 62 | 87 | - | 58
Cc1ccc([N+](=O)[O-])cc1N | - | - | - | - | - | - | . | . | . | . | .
CCOC(=O)/C(C)=N/NC(=O)c1ccc([N+](=O)[O-])cc1 | - | - | - | - | - | - | . | . | . | . | .
CCCC(=O)Nc1cccc(-c2nc3cc(C)c(C)cc3o2)c1 | - | - | - | 91 | - | - | - | - | - | - | 54
Cc1[nH]n(C(N)=S)c(=O)c1N=Nc1ccccc1C(F)(F)F | . | - | - | - | - | 54 | 56 | 53 | 77 | . | 50
